# PubChem BioAssay
# Several values for one entry are separate records, joined by “and”; a condition that tells them apart may be missing. Identical values can stand only once. Results filed as inconclusive are left out. Activity calls are given as the source filed them.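 The calls were made as follows, unless noted: active = GFP response above 150% of the DMSO control; inconclusive = Fewer than 70 cells counted for a yeast strain; inactive = the rest.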
# Legend:
# [1] = rapamycin-like changes in RPL19A-GFP expression – cell-based, S. cerevisiae, multiplex flow cytometry, primary screen (AID 1862; in the data active = percent of DMSO control GFP below about 86%;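 also: lower values mimic rapamycin by blocking the RPL19A rise seen in DMSO cells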); settings: S. cerevisiae RPL19A-GFP strain, flow cytometry fluorescence, 3 h; at 10 µM; stronger effect = lower value
# [2] = TOR pathway GLN3 branch reporter MEP2-GFP changes – S. cerevisiae, multiplex flow cytometry, primary screen (AID 1867;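 active = GFP response, as percent of the DMSO control, above the screen-wide mean plus 3 SD, about 139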;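 also: median GFP channel fluorescence of barcode-gated MEP2-GFP cells measured by flow cytometry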); settings: S. cerevisiae MEP2-GFP strain, 3 h, at 10 µM, stronger effect = higher value, 100% means same as DMSO wells
# [3] = TOR pathway RTG branch CIT2 reporter changes – S. cerevisiae, GFP fusion, multiplex flow cytometry, primary screen (AID 1870;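 active = percent response above a set limit, the screen-wide mean plus 3 SD, cut at about 130% in these data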;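 also: barcoded CIT2-GFP strain pooled with four other GFP strains with rapamycin as positive control; median GFP fluorescence per well over plate mean of DMSO wells so 100% = DMSO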); settings: S. cerevisiae CIT2-GFP expression, 3 h, at 10 µM, stronger effect = higher value
# [4] = TOR pathway LAP4-GFP level changes – S. cerevisiae, multiplex flow cytometry, primary screen (AID 1873;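 active = GFP signal, as percent of the solvent control, above the screen mean plus 3 SD, about 149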); settings: S. cerevisiae LAP4-GFP expression, 3 h, at 10 µM, stronger effect = higher value
# [5] = yeast AGP1-GFP level changes, GLN3 branch – cell-based, multiplex flow cytometry, S. cerevisiae, primary screen (AID 1887;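 active = GFP signal above the screen-wide mean plus 3 SD, that is over about 124.5% of the solvent control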;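 also: AGP1-GFP fusion strain of S. cerevisiae within a five-strain barcoded multiplex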); settings: 3 h, at 10 µM, stronger effect = higher value
# [6] = hit retest on RPL19A-GFP reporter strain – cell-based, S. cerevisiae, flow cytometry, cherry picks, mother/daughter gates, confirmation (AID 2270;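 active = GFP response below 50% of the DMSO control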); settings: 3 h, at 10 µM, stronger effect = lower value, 100 = same GFP as DMSO wells
# [7] = yeast TOR pathway reporter LAP4-GFP change – cell-based, cherry picks, flow cytometry, mother/daughter gates, confirmation (AID 2271;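 active = GFP response above 150% of the DMSO control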;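 also: ratio of sample to DMSO plate mean so 100% equals DMSO level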); settings: S. cerevisiae LAP4-GFP strain, 3 h, at 10 µM, stronger effect = higher value, 100 means same as DMSO control
# [8] = TOR pathway reporter MEP2-GFP, retest of hits – S. cerevisiae, flow cytometry GFP, cherry picks, confirmation (AID 2272);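 also: ratio of well signal to plate DMSO mean so 100% equals DMSO level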; settings: S. cerevisiae MEP2-GFP strain, 3 h, at 10 µM, stronger effect = higher value
# [9] = TOR pathway CIT2 reporter hit retest – S. cerevisiae, GFP fusion, cherry picks, mother/daughter gates, confirmation (AID 2274;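 active = GFP response above 150% of the DMSO level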); settings: S. cerevisiae CIT2-GFP strain, flow cytometry, 3 h, at 10 µM, stronger effect = higher value
# [10] = reduced mouse 2C T cell binding to pMHC/ICAM-1 vesicles – MLPCN validation set, flow cytometry, LFA-1/ICAM-1 modulator project, pilot screen (AID 2523;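 active = response below a set limit, under 55% cells CD8-positive and vesicle-bound, and CD8 cells' 90th-percentile brightness under 279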;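 as to vesicle binding response: mean PE anti-B7-1 fluorescence of CD8+ cells relative to row control; 100% = QL9-loaded vesicles with DMSO vehicle in the same plate row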); settings: 2C mouse CD8+ T cells, at 7 µM, stronger effect = lower value; double positive events: measured here: CD8+/vesicle+ event percentage
# [11] = molecular target: Integrin beta-1 (Homo sapiens) + Integrin alpha-4 (Homo sapiens) (UniProt P13612+P05556); test: alpha4beta1 integrin LIBS antibody binding reduction – U937 cells, HUTS-21 mAb, flow cytometry, validation set, VLA-4 allosteric modulator project, pilot screen (AID 2674;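 active = inhibition above 50%, about 3 SD of the validation set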;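 also: antibody binding induced by the VLA-4 ligand LDV present at three times its Kd; 0% = LDV ligand with antibody and no compound and 100% = antibody without LDV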); settings: HUTS-21 LIBS mAb binding, at 6.7 µM, stronger effect = higher value, binding induced by LDV ligand
# Sequence of Integrin beta-1 (Homo sapiens) + Integrin alpha-4 (Homo sapiens) (P05556 whole entry, looked up): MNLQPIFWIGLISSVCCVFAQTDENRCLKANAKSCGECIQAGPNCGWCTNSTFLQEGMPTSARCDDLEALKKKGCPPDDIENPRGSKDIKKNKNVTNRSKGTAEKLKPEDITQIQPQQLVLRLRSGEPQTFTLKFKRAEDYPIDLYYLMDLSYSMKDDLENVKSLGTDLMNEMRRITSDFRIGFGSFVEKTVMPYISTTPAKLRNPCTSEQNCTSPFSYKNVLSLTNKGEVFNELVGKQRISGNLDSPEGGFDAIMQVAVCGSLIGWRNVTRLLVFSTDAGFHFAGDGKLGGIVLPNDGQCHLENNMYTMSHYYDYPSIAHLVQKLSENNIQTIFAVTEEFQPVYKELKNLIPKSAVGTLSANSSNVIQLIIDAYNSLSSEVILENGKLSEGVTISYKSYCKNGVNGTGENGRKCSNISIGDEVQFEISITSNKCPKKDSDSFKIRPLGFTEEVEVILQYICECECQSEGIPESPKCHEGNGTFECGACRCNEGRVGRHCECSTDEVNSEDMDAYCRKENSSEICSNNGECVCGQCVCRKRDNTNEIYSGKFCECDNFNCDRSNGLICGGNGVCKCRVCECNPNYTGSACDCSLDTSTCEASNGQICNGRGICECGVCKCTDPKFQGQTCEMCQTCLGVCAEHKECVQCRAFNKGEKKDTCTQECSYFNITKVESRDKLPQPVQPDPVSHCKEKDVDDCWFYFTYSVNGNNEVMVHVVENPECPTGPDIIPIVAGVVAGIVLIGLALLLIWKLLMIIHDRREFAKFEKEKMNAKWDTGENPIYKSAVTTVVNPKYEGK
# Sequence of Integrin beta-1 (Homo sapiens) + Integrin alpha-4 (Homo sapiens) (P13612 whole entry, looked up): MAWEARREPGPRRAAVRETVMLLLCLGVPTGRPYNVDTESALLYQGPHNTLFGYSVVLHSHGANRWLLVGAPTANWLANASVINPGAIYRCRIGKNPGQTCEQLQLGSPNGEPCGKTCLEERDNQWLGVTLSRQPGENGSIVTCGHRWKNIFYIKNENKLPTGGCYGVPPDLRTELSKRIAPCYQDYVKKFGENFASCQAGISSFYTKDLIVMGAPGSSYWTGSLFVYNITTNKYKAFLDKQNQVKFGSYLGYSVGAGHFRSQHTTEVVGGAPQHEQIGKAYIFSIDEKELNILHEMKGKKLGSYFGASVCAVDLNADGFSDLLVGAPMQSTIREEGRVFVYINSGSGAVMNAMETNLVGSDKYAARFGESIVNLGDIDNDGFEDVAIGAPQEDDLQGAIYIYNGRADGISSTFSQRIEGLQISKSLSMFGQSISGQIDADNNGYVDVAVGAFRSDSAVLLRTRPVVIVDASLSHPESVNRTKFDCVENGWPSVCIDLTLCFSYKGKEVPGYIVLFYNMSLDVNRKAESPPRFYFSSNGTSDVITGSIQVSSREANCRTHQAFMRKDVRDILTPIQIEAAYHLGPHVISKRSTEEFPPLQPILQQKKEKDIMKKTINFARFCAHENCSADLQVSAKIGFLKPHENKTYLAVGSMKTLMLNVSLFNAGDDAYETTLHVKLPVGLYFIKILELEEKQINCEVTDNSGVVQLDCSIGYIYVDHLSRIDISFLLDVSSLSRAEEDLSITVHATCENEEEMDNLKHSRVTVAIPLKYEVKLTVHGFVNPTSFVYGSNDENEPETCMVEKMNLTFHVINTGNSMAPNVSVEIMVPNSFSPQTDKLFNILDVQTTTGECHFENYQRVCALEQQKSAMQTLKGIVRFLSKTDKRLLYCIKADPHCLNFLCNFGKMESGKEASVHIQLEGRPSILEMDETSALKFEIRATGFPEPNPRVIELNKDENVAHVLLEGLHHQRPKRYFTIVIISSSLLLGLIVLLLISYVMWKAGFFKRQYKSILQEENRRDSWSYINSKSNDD
# [12] = calorie-restriction mimetic ROS inhibitors, yeast – validation compound set, pilot screen (AID 2706;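 active = superoxide response below 65% of plate, a cut near 3 SD across the whole screen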;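 also: yeast exposed to compound for one week at 30 degrees C before staining; 100% = mean of all compound wells on the same plate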); settings: S. cerevisiae aging, superoxide DHE fluorescence; at 10 µM; stronger effect = lower value
# [13] = molecular target: Beta-adrenergic receptor kinase 1 (Homo sapiens) (UniProt P25098); test: GRK2 binders displacing RNA aptamer, biochemical, validation, human GRK2, bead flow cytometry (AID 488806;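 active = aptamer binding inhibition above 30%, about 3 SD of noise from non-fluorescent compounds; inactive = inhibition at or below 30%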); settings: bead-bound GRK2, FAM-aptamer displacement, at 10 µM, stronger effect = higher value
# Sequence of Beta-adrenergic receptor kinase 1 (Homo sapiens) (P25098 whole entry, looked up): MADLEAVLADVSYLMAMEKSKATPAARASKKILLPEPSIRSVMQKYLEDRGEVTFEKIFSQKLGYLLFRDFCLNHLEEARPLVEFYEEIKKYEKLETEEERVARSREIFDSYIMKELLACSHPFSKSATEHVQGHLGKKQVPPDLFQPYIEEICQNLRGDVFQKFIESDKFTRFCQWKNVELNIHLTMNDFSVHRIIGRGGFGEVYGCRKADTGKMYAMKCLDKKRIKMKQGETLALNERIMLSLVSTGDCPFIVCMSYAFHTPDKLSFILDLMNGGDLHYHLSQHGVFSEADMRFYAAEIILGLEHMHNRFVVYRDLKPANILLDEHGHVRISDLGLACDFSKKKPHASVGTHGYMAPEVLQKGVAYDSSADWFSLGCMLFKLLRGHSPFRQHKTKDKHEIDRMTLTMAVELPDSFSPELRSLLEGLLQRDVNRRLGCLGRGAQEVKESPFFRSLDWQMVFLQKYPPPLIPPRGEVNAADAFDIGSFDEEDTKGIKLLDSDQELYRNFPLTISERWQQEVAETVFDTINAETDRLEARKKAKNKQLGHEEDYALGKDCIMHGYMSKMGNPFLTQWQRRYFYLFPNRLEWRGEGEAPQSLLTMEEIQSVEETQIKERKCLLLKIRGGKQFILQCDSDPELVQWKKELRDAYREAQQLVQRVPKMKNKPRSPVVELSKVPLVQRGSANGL
# [14] = molecular target: Beta-2 adrenergic receptor (Homo sapiens) (UniProt P07550); test: agonist-induced loss of surface beta2AR – cell-based, FAP fluorogen, flow cytometry, validation set, pilot screen (AID 504459;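 active = percent response above 42, roughly 3 SD of non-fluorescent test compounds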;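 also: agonist-driven loss of surface beta2AR via internalization measured by FAP dye flow cytometry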); settings: Am2.2-beta2AR cells, at 10 µM, stronger effect = higher value
# Sequence of Beta-2 adrenergic receptor (Homo sapiens) (P07550 whole entry, looked up): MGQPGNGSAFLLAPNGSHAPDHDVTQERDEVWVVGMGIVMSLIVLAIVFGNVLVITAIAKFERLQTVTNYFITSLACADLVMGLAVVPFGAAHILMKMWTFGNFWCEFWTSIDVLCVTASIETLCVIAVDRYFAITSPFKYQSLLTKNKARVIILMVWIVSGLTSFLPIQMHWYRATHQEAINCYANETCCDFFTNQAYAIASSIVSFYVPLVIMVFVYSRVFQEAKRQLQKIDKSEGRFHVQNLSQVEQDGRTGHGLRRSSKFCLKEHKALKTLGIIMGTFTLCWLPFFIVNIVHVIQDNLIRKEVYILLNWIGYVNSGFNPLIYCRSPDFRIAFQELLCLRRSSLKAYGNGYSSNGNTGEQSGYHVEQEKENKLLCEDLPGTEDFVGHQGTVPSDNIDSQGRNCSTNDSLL
# [15] = molecular target: AP-2 complex subunit beta (Homo sapiens) (UniProt P63010); test: beta-arrestin/AP2 interaction blockers – biochemical, validation set, GST-AP2 beads, flow cytometry, pilot screen (AID 504541;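 active = inhibition above 54%, about 3 SD of non-fluorescent compounds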;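 also: AP2 carries R879A mutation and is captured from E. coli lysate; bead-bound FITC arrestin peptide fluorescence measuring arrestin peptide binding to AP2; 0% = DMSO wells and 100% = excess unlabeled arrestin peptide control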); settings: FITC arrestin peptide, at 10 µM, stronger effect = higher value, AP2 beta2 appendage fragment, R879A mutant
# Sequence of AP-2 complex subunit beta (Homo sapiens) (P63010 whole entry, looked up, the tested form may be a part, one chain of several): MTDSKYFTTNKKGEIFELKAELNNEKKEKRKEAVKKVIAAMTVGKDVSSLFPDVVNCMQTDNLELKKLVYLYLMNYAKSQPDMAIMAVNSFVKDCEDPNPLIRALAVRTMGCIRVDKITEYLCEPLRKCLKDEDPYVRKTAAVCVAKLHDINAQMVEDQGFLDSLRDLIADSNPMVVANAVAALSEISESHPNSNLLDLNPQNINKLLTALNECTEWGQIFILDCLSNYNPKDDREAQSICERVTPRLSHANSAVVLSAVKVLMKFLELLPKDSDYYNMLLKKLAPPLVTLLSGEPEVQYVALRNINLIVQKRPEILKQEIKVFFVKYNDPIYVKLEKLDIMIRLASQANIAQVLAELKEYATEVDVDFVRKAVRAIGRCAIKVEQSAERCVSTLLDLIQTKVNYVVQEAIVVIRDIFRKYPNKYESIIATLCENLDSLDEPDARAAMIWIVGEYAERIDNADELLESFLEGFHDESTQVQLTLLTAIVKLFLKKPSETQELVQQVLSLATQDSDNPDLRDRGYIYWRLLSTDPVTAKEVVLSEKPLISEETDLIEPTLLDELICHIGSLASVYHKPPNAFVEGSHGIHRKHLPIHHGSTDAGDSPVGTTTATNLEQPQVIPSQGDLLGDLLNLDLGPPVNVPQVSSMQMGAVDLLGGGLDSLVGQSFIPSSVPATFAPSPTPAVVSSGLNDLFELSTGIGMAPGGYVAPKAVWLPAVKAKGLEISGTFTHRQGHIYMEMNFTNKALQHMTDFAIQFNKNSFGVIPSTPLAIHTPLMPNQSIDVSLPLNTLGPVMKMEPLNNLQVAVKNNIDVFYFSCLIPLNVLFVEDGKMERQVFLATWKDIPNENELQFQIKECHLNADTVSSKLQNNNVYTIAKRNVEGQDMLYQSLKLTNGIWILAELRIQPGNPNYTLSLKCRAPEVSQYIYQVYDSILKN
# [16] = cytosolic pH regulators acting via V-ATPase – S. cerevisiae, pHLuorin, HTS validation (AID 504600; in the data active = response above about 15%;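 also: plate controls were DMSO for no effect and reference compound for full effect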); settings: V-ATPase proton transport, at 10 µM, stronger effect = higher value
# [17] = system: anti-desmoglein-3 scFv antibody binding to human DSG3; test: blockers of pathogenic pemphigus antibody–desmoglein-3 binding – biochemical, validation compound set, bead-based, flow cytometry, pilot screen (AID 588368;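 active = binding below the plate cutoff, the plate median minus 3 SD, with a reading above zero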;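 also: signal is the median channel fluorescence of bead-bound GFP antibody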); settings: Protein G beads, DSG3-Fc, scFv-GFP binding, at 10 µM, stronger effect = lower value
# [18] = Nile Red efflux blockade in pump-expressing yeast – validation compound set, multiplex, phenotypic, pilot screen (AID 588506;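 active = efflux inhibition above 0.42, the validation set average plus 4 SD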;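 also: Nile Red retained in cells so higher fluorescence means more efflux inhibition; 0 = negative control wells and 1 = enniatin B 25 µM full block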); settings: S. cerevisiae pump-expressing triplex, Nile Red efflux flow cytometry; at 10 µM; stronger effect = higher value; the pumps come from Candida albicans
# [19] = molecular target: ATP-binding cassette sub-family B member 6 (Homo sapiens) (UniProt Q9NP58); test: blockers of ABCB6-driven porphyrin uptake – K562-ABCB6 cells, flow cytometry, validation set, pilot screen (AID 588550;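 active = inhibition above the screen-wide mean plus 3 SD, about 51%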;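 also: 0% = DMSO wells and 100% = benzethonium chloride 70 µM positive control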); settings: K562-ABCB6 porphyrin accumulation, 1 h, at 10 µM, stronger effect = higher value
# Sequence of ATP-binding cassette sub-family B member 6 (Homo sapiens) (Q9NP58 whole entry, looked up): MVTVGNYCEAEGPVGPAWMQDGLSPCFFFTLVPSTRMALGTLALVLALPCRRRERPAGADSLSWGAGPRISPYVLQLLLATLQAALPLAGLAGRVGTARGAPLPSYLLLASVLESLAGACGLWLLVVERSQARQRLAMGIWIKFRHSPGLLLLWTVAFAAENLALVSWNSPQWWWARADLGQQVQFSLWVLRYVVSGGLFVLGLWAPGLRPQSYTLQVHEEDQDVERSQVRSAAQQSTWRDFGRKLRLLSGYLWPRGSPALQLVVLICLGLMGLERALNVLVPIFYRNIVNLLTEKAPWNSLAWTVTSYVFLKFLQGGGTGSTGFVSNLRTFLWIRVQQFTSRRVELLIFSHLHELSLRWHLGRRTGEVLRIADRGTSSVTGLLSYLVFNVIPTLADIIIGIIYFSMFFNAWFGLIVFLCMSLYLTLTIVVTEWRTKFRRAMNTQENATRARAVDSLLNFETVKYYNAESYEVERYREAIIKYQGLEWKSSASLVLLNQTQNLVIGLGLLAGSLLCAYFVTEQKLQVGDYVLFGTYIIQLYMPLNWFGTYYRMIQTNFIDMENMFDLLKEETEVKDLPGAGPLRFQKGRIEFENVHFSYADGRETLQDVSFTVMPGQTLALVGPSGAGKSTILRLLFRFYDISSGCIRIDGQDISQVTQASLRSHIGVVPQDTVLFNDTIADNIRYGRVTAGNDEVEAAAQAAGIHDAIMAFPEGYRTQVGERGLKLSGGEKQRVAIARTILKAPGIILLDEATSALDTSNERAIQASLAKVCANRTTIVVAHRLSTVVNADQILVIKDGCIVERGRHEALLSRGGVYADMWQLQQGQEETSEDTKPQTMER
# [20] = AML differentiation inducers, ER-HoxA9 marrow cells – cell-based, GFP/MAC1 double positive, flow cytometry, validation set, primary screen (AID 588685;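 active = differentiation response of at least 50%, scaled between solvent and reference control, from cells with both markers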;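 also: compound exposure lasts four days before antibody staining and flow analysis; 0% = DMSO wells and 100% = 5 µM fulvestrant positive control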); settings: stronger effect = higher value, normalized: vehicle 0, fulvestrant 100
# [21] = measured here: daughter cell gate
# [22] = measured here: mother cell gate
# [23] = measured here: daughter cell gate response
# [24] = measured here: mother cell gate response
structure (smiles),measurement,setting,value
CC(=O)Nc1ccccc1O,percent of DMSO control GFP,[1],87.8% (inactive)
same,GFP response vs DMSO,[2],152% (active)
same,percent response of DMSO control,[3],102% (inactive)
same,GFP response vs DMSO,[4],85.3% (inactive)
same,"GFP response, % of DMSO",[5],86.6% (inactive)
same,GFP response vs DMSO,[6],99% (inactive)
same,GFP response vs DMSO,[6]; [21],101%
same,GFP response vs DMSO,[6]; [22],99.8%
same,GFP response relative to DMSO,[7],93.8% (inactive)
same,GFP response relative to DMSO,[7]; [23],98.7%
same,GFP response relative to DMSO,[7]; [24],93.1%
same,GFP response vs DMSO,[8],100% (inactive)
same,"GFP response, % of DMSO",[9],110% (inactive)
same,"GFP response, % of DMSO",[9]; [21],105%
same,"GFP response, % of DMSO",[9]; [22],113%
same,double positive events,[10],61.6%
same,vesicle binding response,[10],142% (inactive)
same,inhibition,[11],6.46% (inactive)
same,superoxide response (% of plate),[12],87.6% (inactive)
same,aptamer binding inhibition,[13],6% (inactive)
same,response,[14],2.64% (inactive)
same,inhibition,[15],0.05% (inactive)
same,response,[16],0.98% (inactive)
same,binding (% of control),[17],101% (inactive)
same,efflux inhibition (fraction of control),[18],-0.28 (inactive)
same,inhibition,[19],8% (inactive)
same,differentiation response,[20],3.28% (inactive)
CCOC(=O)C(Cc1cc(C(C)=O)ccc1OC(C)C)C(=O)OCC,percent of DMSO control GFP,[1],93% (inactive)
same,GFP response vs DMSO,[2],142% (active)
same,percent response of DMSO control,[3],110% (inactive)
same,GFP response vs DMSO,[4],85.3% (inactive)
same,"GFP response, % of DMSO",[5],89.1% (inactive)
same,GFP response vs DMSO,[6],101% (inactive)
same,GFP response vs DMSO,[6]; [21],101%
same,GFP response vs DMSO,[6]; [22],102%
same,GFP response relative to DMSO,[7],97.7% (inactive)
same,GFP response relative to DMSO,[7]; [23],95%
same,GFP response relative to DMSO,[7]; [24],99.5%
same,GFP response vs DMSO,[8],99.5% (inactive)
same,"GFP response, % of DMSO",[9],96.4% (inactive)
same,"GFP response, % of DMSO",[9]; [21],98.3%
same,"GFP response, % of DMSO",[9]; [22],96.8%
same,double positive events,[10],58.5%
same,vesicle binding response,[10],151% (inactive)
same,inhibition,[11],-1.3% (inactive)
same,superoxide response (% of plate),[12],91% (inactive)
same,aptamer binding inhibition,[13],4% (inactive)
same,response,[14],-7.47% (inactive)
same,inhibition,[15],47% (inactive)
same,response,[16],-8.56% (inactive)
same,binding (% of control),[17],99.8% (inactive)
same,efflux inhibition (fraction of control),[18],-0.09 (inactive)
same,inhibition,[19],10% (inactive)
same,differentiation response,[20],4.09% (inactive)
C[C@]12CCC(=O)C=C1CC[C@@H]1[C@@H]2[C@@H](O)C[C@@]2(C)[C@H]1CC[C@]2(O)C(=O)COC(=O)CCC(=O)O,percent of DMSO control GFP,[1],104% (inactive)
same,GFP response vs DMSO,[2],108% (inactive)
same,percent response of DMSO control,[3],110% (inactive)
same,GFP response vs DMSO,[4],119% (inactive)
same,"GFP response, % of DMSO",[5],108% (inactive)
same,GFP response vs DMSO,[6],98% (inactive) and 96.4% (inactive)
same,GFP response vs DMSO,[6]; [21],96.4% and 98.1%
same,GFP response vs DMSO,[6]; [22],101% and 94.9%
same,GFP response relative to DMSO,[7],97.4% (inactive) and 99.2% (inactive)
same,GFP response relative to DMSO,[7]; [23],103% and 97.6%
same,GFP response relative to DMSO,[7]; [24],91.1% and 100%
same,GFP response vs DMSO,[8],100% (inactive)
same,"GFP response, % of DMSO",[9],96.5% (inactive) and 98.3% (inactive)
same,"GFP response, % of DMSO",[9]; [21],94.8% and 99.1%
same,"GFP response, % of DMSO",[9]; [22],92.3% and 97.3%
same,double positive events,[10],43.7%
same,vesicle binding response,[10],165% (inactive)
same,inhibition,[11],-9.57% (inactive)
same,superoxide response (% of plate),[12],98.2% (inactive)
same,aptamer binding inhibition,[13],0% (inactive)
same,inhibition,[15],-8.58% (inactive)
same,response,[16],10.6% (inactive)
same,binding (% of control),[17],99.5% (inactive)
same,efflux inhibition (fraction of control),[18],-0.16 (inactive)
same,inhibition,[19],10% (inactive)
same,differentiation response,[20],-26% (inactive)
